Experimental data reported in publication PMC5540273 (PLoS ONE, 2017).
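Also: kd values determined as follow-up on hits from a single-replicate KINOMEscan panel screen.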

The compounds below were run on T1, CDC2L1.
T1 construct: gene CDK11B
`Cc1cccc(-c2nc(C)cc(Nc3ccncc3)n2)n1` [GSK257997] was tested, and the Kd was > 10 µM. With `CS(=O)(=O)c1ccc(-c2nc3n(c2-c2ccncc2)CCC3)cc1` [SKF-105942] the Kd was > 10 µM. For `O=C(Nc1n[nH]c2nc(-c3nccs3)c(Br)cc12)C1CCCC1` [SB-742609], the Kd was > 10 µM.

What follows are compounds tested on CDK9.
For `Cc1cccc(-c2nc(C)cc(Nc3ccncc3)n2)n1` [GSK257997], the Kd was > 10 µM. With `CS(=O)(=O)c1ccc(-c2nc3n(c2-c2ccncc2)CCC3)cc1` [SKF-105942] the Kd was > 10 µM. In the case of `O=C(Nc1n[nH]c2nc(-c3nccs3)c(Br)cc12)C1CCCC1` [SB-742609], the Kd is reported as 2.5 µM.
